{
  "source": "PubChem BioAssay AID1159606",
  "about": "(Sanford-Burnham Center for Chemical Genomics, 2016)",
  "note": "Out of some 360,000 compounds screened, about 7,300 (2%) were called active. This is one part of a sample in which actives are shown more often than they occur. Rule as the data show it: active = inhibition above about 50%; inactive = the rest.",
  "data": [
    {"experiment": "blockers of TWEAK-induced Fn14 reporter activity – luciferase reporter cells, uHTS, primary screen (AID 1159606)", "conditions": "TWEAK-stimulated Fn14 reporter cells, luciferase luminescence, 8 h; at 10 µM; active compounds read high", "values": [
      {"smiles": "O=C(CN1CCN(c2ccccc2F)CC1)c1ccc2c(c1)OCO2", "inhibition": "-7.75% (inactive)"},
      {"smiles": "O=C(C(c1ccccc1)c1ccccc1)N1CCN(CC(O)COc2ccccc2)CC1", "note": "(stereo not drawn)", "inhibition": "3.97% (inactive)"},
      {"smiles": "CCOc1ccc(Cn2c(SCCCCC#N)nc3c2c(=O)n(C)c(=O)n3C)cc1OCC", "inhibition": "-21.4% (inactive)"},
      {"smiles": "CCCc1cc(=O)oc2c(C)c(OC(C)C(=O)NCC(O)c3ccccc3)ccc12", "note": "(stereo not drawn)", "inhibition": "-28.2% (inactive)"},
      {"smiles": "N#Cc1ccc(-c2ccc(F)cc2)nc1Sc1ccccc1", "inhibition": "-0.84% (inactive)"},
      {"smiles": "CCCn1c(N)c(C(=O)CSc2nc3ccccc3c(=O)n2-c2ccc(OC)cc2)c(=O)[nH]c1=O", "inhibition": "2.25% (inactive)"},
      {"smiles": "O=C(N/N=C/c1ccccn1)c1cccc(NC(=O)c2ccc(Cl)cc2)c1", "inhibition": "9.71% (inactive)"},
      {"smiles": "COc1ccc(S(=O)(=O)N2C[C@H]3CON(C)[C@H]3C[C@H]2c2cccc(Br)c2)cc1", "inhibition": "-6.92% (inactive)"},
      {"smiles": "CCOc1cc(/C=N/NC(=O)OC)ccc1OCCSc1ccc(Cl)cc1", "inhibition": "10.4% (inactive)"},
      {"smiles": "CCc1nc2ccc(C(=O)Nc3cccc(OC)c3)cn2c1N(CCC(C)C)CCN(C)C", "inhibition": "15.5% (inactive)"},
      {"smiles": "Cc1cc(C)c(C)c(S(=O)(=O)N[C@@H](C)C(=O)OC(C)C(=O)NC(N)=O)c1C", "note": "(stereo partly drawn)", "inhibition": "53.7% (active)"},
      {"smiles": "CC(C)=C(NC(=O)c1ccco1)C(=O)NCCc1nc2ccccc2[nH]1", "inhibition": "83.7% (active)"},
      {"smiles": "CCCSc1nc2c(c(=O)n(C)c(=O)n2C)n1Cc1ccc(C)cc1", "inhibition": "68.3% (active)"},
      {"smiles": "CC(=O)Cn1cnc2c(cnn2-c2ccccc2)c1=O", "inhibition": "4.23% (inactive)"},
      {"smiles": "O=C(CN1CCOC1=O)N1CCCC(Nc2ccc(F)c(F)c2)C1", "note": "(stereo not drawn)", "inhibition": "-4.67% (inactive)"},
      {"smiles": "O=c1oc2ccccc2cc1-c1cn(-c2ccccc2)c(=S)[nH]1", "inhibition": "107% (active)"},
      {"smiles": "Cc1ccc(C)c(S(=O)(=O)N(C)c2ccc(OC(=O)C3CCN(C(=O)c4ccc(F)cc4)CC3)cc2)c1", "inhibition": "-10.5% (inactive)"},
      {"smiles": "COc1cc(OC)c2c(-c3cccc(-c4cccc(N)c4)c3)cc(=O)oc2c1", "inhibition": "54.3% (active)"},
      {"smiles": "CCN1CCN(C(=O)C2(NC(=O)Nc3cccc(F)c3)CCCCC2)CC1", "inhibition": "6.11% (inactive)"},
      {"smiles": "O=C(CN1C(=O)c2ccccc2S1(=O)=O)N1CCc2ccccc21", "inhibition": "103% (active)"},
      {"smiles": "Cc1ccc(Sc2cc(C(=O)c3ccccc3C(=O)O)ccc2[N+](=O)[O-])cc1", "inhibition": "-6.54% (inactive)"},
      {"smiles": "CSc1nc2nc3c(c(=O)n2[nH]1)CCC3", "inhibition": "-0.44% (inactive)"},
      {"smiles": "O=C(Cn1cnc2cc([N+](=O)[O-])ccc2c1=O)NC(=O)NCc1ccccc1", "inhibition": "-1.13% (inactive)"},
      {"smiles": "Cc1cccc(C(=O)O)c1[N+](=O)[O-]", "inhibition": "-0.13% (inactive)"},
      {"smiles": "CN1CCN(C(=O)CCc2ncc(C(F)(F)F)cc2Cl)CC1", "inhibition": "-4.72% (inactive)"},
      {"smiles": "CC(=O)c1c(C)[nH]c(C(=O)COC(=O)c2cccs2)c1C", "inhibition": "-16.3% (inactive)"},
      {"smiles": "CC(=O)c1ccc(OCCCC(=O)Nc2ccc(C)c(S(=O)(=O)N3CCOCC3)c2)cc1", "inhibition": "-0.59% (inactive)"},
      {"smiles": "CC(=O)Nc1c2c(nn1-c1cccc(C)c1)CSC2", "inhibition": "-5.72% (inactive)"},
      {"smiles": "N#Cc1ccccc1CN1C(=O)S/C(=C/c2cccn2-c2cccc(C(=O)O)c2)C1=O", "inhibition": "0.32% (inactive)"},
      {"smiles": "O=C1CC[C@@H](C(=O)N2CSC[C@@H]2C(=O)Nc2ccc(C(F)(F)F)cc2)N1", "inhibition": "22.5% (inactive)"},
      {"smiles": "COc1ccc(S(=O)(=O)N2CCOCC2)cc1NC(=O)CC1CC2CCC1C2", "note": "(stereo not drawn)", "inhibition": "3.62% (inactive)"},
      {"smiles": "CCOC(=O)[C@]12CCC=C1N(Cc1ccco1)C(=O)[C@H](CC(=O)NCc1cccc(C(F)(F)F)c1)C2", "inhibition": "11.1% (inactive)"},
      {"smiles": "Cc1ccc(S(=O)(=O)N2CCC(=O)N([C@H](COCc3ccccc3)C(C)C)CC2)cc1", "inhibition": "-20.6% (inactive)"},
      {"smiles": "CC(Sc1ncnc2c1cnn2-c1ccccc1)C(=O)Nc1ccc(N2CCOCC2)cc1", "note": "(stereo not drawn)", "inhibition": "-20.4% (inactive)"},
      {"smiles": "CC1(C)Oc2ccc3ccc(=O)oc3c2/C(=N/O)C1=O", "inhibition": "3.76% (inactive)"},
      {"smiles": "COc1ccc(/C(N)=N/OC(=O)Cc2ccccc2)cc1", "inhibition": "-44.1% (inactive)"},
      {"smiles": "COc1ccc2cc(C(=O)NCC3CCCO3)[nH]c2c1", "note": "(stereo not drawn)", "inhibition": "-11.1% (inactive)"},
      {"smiles": "FC(F)(F)c1cc(C(F)(F)F)c2ccc(N3CCN(c4ccccc4)CC3)nc2n1", "inhibition": "-12.2% (inactive)"},
      {"smiles": "O=C(COc1cccc(F)c1)Oc1ccc(C(=O)c2ccccc2)cc1", "inhibition": "10.4% (inactive)"},
      {"smiles": "CCN(CC)CCN(C)C(c1ccnc2ccccc12)c1nnnn1-c1ccc2c(c1)OCCO2", "note": "(stereo not drawn)", "inhibition": "29.9% (inactive)"},
      {"smiles": "O=C(c1ccco1)N1CCN(C(=O)C2CCCN(S(=O)(=O)c3cccc4nsnc34)C2)CC1", "note": "(stereo not drawn)", "inhibition": "62.4% (active)"},
      {"smiles": "c1ccc(-c2noc(-c3cccs3)n2)nc1", "inhibition": "76.2% (active)"},
      {"smiles": "O=C1/C(=C\\c2ccccc2Cl)SC(=S)N1CCC(=O)N1CCCc2ccccc21", "inhibition": "3.74% (inactive)"},
      {"smiles": "CC(C)n1cnc2c(Nc3cccc(Cl)c3)nc(N(CCO)CCCO)nc21", "inhibition": "54.7% (active)"},
      {"smiles": "COc1ccccc1C(=O)NC(=S)Nc1ccc(N2CCOCC2)cc1", "inhibition": "-34.2% (inactive)"},
      {"smiles": "COC(=O)c1[nH]c2ccc(Br)cc2c1NC(=O)Oc1ccccc1", "inhibition": "5.94% (inactive)"},
      {"smiles": "COc1cccc(C(=O)N/N=C(\\C)c2cccc(NC(=O)c3ccc(F)cc3)c2)c1OC", "inhibition": "-20% (inactive)"},
      {"smiles": "Cc1cccc(OCC(=O)NCC(=O)N/N=C/c2ccc(N(C)C)cc2)c1", "inhibition": "-4.48% (inactive)"},
      {"smiles": "CSc1nc(-c2ccco2)nn1C(=O)c1ccccc1Cl", "inhibition": "51% (active)"},
      {"smiles": "Cc1ccc(NC(=O)NC(=O)c2ccccc2)cc1F", "inhibition": "-37.5% (inactive)"},
      {"smiles": "NS(=O)(=O)c1ccc2nc(NC(=O)C3=COCCO3)sc2c1", "inhibition": "24.4% (inactive)"},
      {"smiles": "O=C(Nn1cnc2ccccc2c1=O)c1ccc(F)cc1Cl", "inhibition": "-23.3% (inactive)"},
      {"smiles": "CCOC(=O)[C@]12CCCC=C1N(Cc1ccc3c(c1)OCO3)C(=O)[C@H](CC(=O)NCc1cccs1)C2", "inhibition": "15.5% (inactive)"},
      {"smiles": "COc1ccc(C(=O)/C=C/Nc2ccccn2)cc1", "inhibition": "97.4% (active)"},
      {"smiles": "COC(=O)c1cc(=O)n(-c2c(Cl)cc(C(F)(F)F)cc2Cl)[nH]1", "inhibition": "7.88% (inactive)"},
      {"smiles": "O=c1c2ccccc2ncn1CCc1ccncc1", "inhibition": "-5.08% (inactive)"},
      {"smiles": "CC(=O)C1=CCC(c2ccccc2)N(S(=O)(=O)c2ccc(C)cc2)C1", "note": "(stereo not drawn)", "inhibition": "15.7% (inactive)"},
      {"smiles": "Clc1cccc(N=C2NN=C(c3ccc4c(c3)OCCO4)CS2)c1", "inhibition": "84.4% (active)"}
    ]}
  ]
}
